Experimental data published in PubChem BioAssay (NCI).
About 83,000 compounds went through this panel and 20% of them were active in at least one assay; those are over-represented in the sample as a whole.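 Testing used 96-well plates and a 48-hour single-concentration exposure. Example: -40 means 40% of the starting cells died.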 A number with no mark means an inactive call. Activity calls are given as the source filed them. The calls were made as follows: active = growth percent below 10; inactive = the rest.

test system: A549/ATCC NSCLC; assay: NCI-60 one-dose screen, 48 h (100 = growth as untreated, 0 = no growth, -100 = all killed); settings: 10 µM unless noted

| Compound | growth |
| --- | --- |
| C=CCC(=O)N[C@H](/C=C/C(=O)O)Cc1ccc(-c2cc(Cl)cc(Cl)c2)cc1 | 76.9% |
| CCN1CCN(c2cc(C)nc(N(CCCNc3ccnc4cc(Cl)ccc34)Cc3cccs3)n2)CC1 | 20.1% |
| COC(=O)CCCNc1c(-c2c(O)c(O)cc3c(O)c(-c4c(C)cc5c(-c6nc7ccccn7c6NCCCC(=O)OC)c(O)c(O)cc5c4O)c(C)cc23)nc2ccccn12 | 23.4% |
| Cn1ncc(Cl)c1-c1cc(C(=O)N[C@H](CN)Cc2ccc(F)c(F)c2)oc1Cl | -53.4% (active) |
| O=c1[nH]c(N2CCOCC2)nc2scc(-c3ccccc3)c12 | 86.8% |
| Cc1cc2c(-c3nc4ccccn4c3NC3CCCCC3)c(O)c(O)cc2c(O)c1-c1c(C)cc2c(-c3nc4ccccn4c3NC3CCCCC3)c(O)c(O)cc2c1O | 22.8% |
| CC(C)C1CCC(C)C(C2(C#N)C(N)=NC(N)=C2C#N)C1=O (stereo not drawn) | 105% |
| Cc1cc(N2CCCC2)nc(N(CCCNc2ccnc3cc(Cl)ccc23)Cc2ccc3c(c2)OCO3)n1 | 13.2% |
| [2H]C1([2H])[C@H](C)O[C@H](C)C([2H])([2H])N1c1ccc(NC(=O)c2cccc(-c3ccc(OC(F)(F)F)cc3)c2C)cn1 | 68.9% |
| Cc1cc2c(-c3nc4ccccn4c3NC34CC5CC(CC(C5)C3)C4)c(O)c(O)cc2c(O)c1-c1c(C)cc2c(-c3nc4ccccn4c3NC34CC5CC(CC(C5)C3)C4)c(O)c(O)cc2c1O | 2.96% (active) |
| CC[C@H](Nc1ncnc2nc[nH]c12)c1nc2cccc(F)c2c(=O)n1-c1ccccc1 | 43.2% |
| COC(=O)C1=C(C(=O)OC)C23C=C(C)C1C2=C(C)C1(CC1)[C@@](C)(O)C3=O (stereo partly drawn) | 1.39% (active) |
| c1ccc2c(c1)CCN(NCCN1CCCC1)C2 | 85.5% |
| Cc1cc(N(CCNc2ccnc3cc(Cl)ccc23)Cc2cccs2)nc(Cl)n1 | 15.8% |
| COc1cc(-c2nc(C(=O)Nc3ccc(C)cc3)nn2-c2ccc(F)c(F)c2)cc(OC)c1OC | 96.2% |
| O=C(Cn1c(=O)ccn(CCCCCCCCOc2ccc(Br)cc2)c1=O)Nc1ccc(Oc2ccc(Cl)cc2)cc1 | 54.4% |
| Cc1ccc(-c2cc3c(SCC(=O)Nc4cc(C(F)(F)F)ccc4Cl)nccn3n2)cc1 | 36% |

| Compound | growth |
| --- | --- |
| CCCc1cc2cc(-n3nc(C)c4c3CC(C)(C)CC4=O)cc(NC3CCC(O)CC3)c2c(=O)[nH]1 (stereo not drawn) | 21% |
| COc1ccc(C(=O)c2cc(OC)c(OC)c(OC)c2)cc1/C=C/C(=O)c1ccc(F)cc1 | 90.7% |
| CC(C)=CCc1cc2c(cc1O)C1=C(C(=O)C3=C(C1=O)S(=O)(=O)CCN3)C(C=C(C)C)O2 (stereo not drawn) | -42.4% (active) |
| CN1CCN(c2nc(NCCNc3ccnc4cc(Cl)ccc34)c3ccccc3n2)CC1 | 1.62% (active) |
| COc1ccc(CCCc2c3[n+](cc4c(OC)c(OC)ccc24)CCc2cc4c(cc2-3)OCO4)cc1 | 61.2% |
| N#Cc1cc2[nH]c3ccc(OC(F)(F)F)cc3c2oc1=O | 91.3% |
| CCN1CCN(CCCN(C[C@H]2Cc3ccccc3CN2)[C@H]2CCCc3cccnc32)CC1 | 90.9% |
| Clc1ccc2c(NCCCNCc3ccc4c(c3)OCO4)ccnc2c1 | 51.2% |
| Cc1cc(N2CCOCC2)nc(N(CCNc2ccnc3cc(Cl)ccc23)Cc2cccs2)n1 | 28.7% |
| CCN1CCN(c2cc(C)nc(N(CCCNc3ccnc4cc(Cl)ccc34)Cc3ccc4c(c3)OCO4)n2)CC1 | 11.5% |
| COc1cc(-c2cc(-c3ccc(Nc4ccnc5cc(Cl)ccc45)cc3)nc(N3CCOCC3)n2)cc(OC)c1OC | -30.7% (active) |
| COC(=O)C1CCc2sc3ncnc(Nc4cn[nH]c4C(=O)Nc4ccc(CN5CCN(C)CC5)cc4)c3c21 (stereo not drawn) | 4.85% (active) |
| CO/C=C/C(=O)c1cc2cnc3c(=N)cc(NC(=O)C(C)C)c([nH]1)c23 | 19.3% |
| CCN1CCN(c2nc(C)cc(N(CCNc3ccnc4cc(Cl)ccc34)Cc3ccc4c(c3)OCO4)n2)CC1 | 20.4% |
| N#CC(C#N)=NO | 73.4% |
| C=CC(=O)N(C)[C@H]1C[C@H]2OC(C)(C1OC)n1c3ccccc3c3c4c(c5c6ccccc6n2c5c31)C(=O)NC4 (stereo partly drawn) | 9.49% (active) |
